FadD28 FP inh = M. tuberculosis FadD28 bisubstrate binding inhibition. FadD28 bisubstrate probe binding, fluorescence polarization. inhibition, % at 12.5 µM. 360,000 compounds, 0.22% hits; in the data active means inhibition above about 8.5%, passing the limit was not always enough; inconclusive means no clear call, values can overlap the other calls
SSB-PriA inh = inhibitors of Klebsiella pneumoniae PriA binding to SSB C-terminal tail; 430,000 compounds, 0.6% hits; AlphaScreen SSBct-PriA binding, biotinylated peptide; inhibition, % at 33 µM; in the data active means inhibition mostly above about 37%, no sharp cut-off; inactive means mostly below about 20%;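 further: plate controls were negative control peptide for no effect and reference peptide for full effect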
Mtb hypoxia inh = Mtb hypoxia fluorescent reporter inhibition; fluorescence inhibition, % (test concentration not listed); M. tuberculosis hypoxia-regulated fluorescent reporter, fluorescence; 300,000 compounds, 0.1% hits; AID 1159583; in the data active means fluorescence inhibition mostly above about 23%, no sharp cut-off; inactive means mostly below about 17%
TcdB inh = TcdB glycohydrolase inhibition; P18177; TcdB glycohydrolase enzymatic assay, plate reader; inhibition, % at 9.99 µM; 350,000 compounds, 0.24% hits; in the data active means inhibition above about 10%
Mtb BioA inh = blocks M. tuberculosis BioA enzyme activity. 360,000 compounds, 0.096% hits. purified M. tuberculosis BioA enzyme, plate reader. inhibition, % at 9.99 µM; in the data active means inhibition above about 40%; inconclusive means no clear call, values can overlap the other calls
PrP UTR inh = suppresses PrP 5' UTR mRNA reporter expression; 340,000 compounds, 0.35% hits; AID 488862; inhibition, % (concentration not given with the values); cell-based PrP 5' UTR mRNA reporter, plate reader; in the data active means inhibition above about 52%; further: 0 = median of the neutral control wells
PrP 5UTR single = prion 5' UTR mRNA inhibition, cherry-pick retest; shares compounds with PrP UTR inh; cell-based prion protein 5' UTR reporter, plate reader; inhibition, % at 2.5 µM; 1,100 compounds, 48% hits; AID 504592; in the data active means inhibition above about 54%; inconclusive means no clear call, values can overlap the other calls
Numbers without * were called inactive. This is a sample that favours compounds with a hit; in the whole collection about 1% have one here.

For CN(CC1CCCO1)S(=O)(=O)c1ccc(C(=O)Nc2nc(-c3ccccn3)cs2)cc1 (stereo unspecified) the results were FadD28 FP inh -6.7, SSB-PriA inh 43.9*, Mtb hypoxia inh 1.6, Mtb BioA inh -0.4 and PrP UTR inh 14.0.
COc1cccc(NC(=O)Nc2cccc(C(=O)O)c2)c1 was read as FadD28 FP inh -0.8, SSB-PriA inh 5.7, Mtb hypoxia inh 2.6, TcdB inh -0.1, PrP UTR inh 62.0* and PrP 5UTR single 62.9*.
`NS(=O)(=O)c1ccc(N=Nc2ccc(O)c3ncccc23)cc1` gave FadD28 FP inh -2.5, SSB-PriA inh -13.3, Mtb hypoxia inh 15.6, TcdB inh -0.8 and PrP UTR inh 17.4.
Screening CNC(=O)N(O)C1N(/N=C/c2ccc(SC)cc2)C(=S)SC1(C)C (stereo unspecified) returned FadD28 FP inh 0.1, TcdB inh 10.2*, Mtb BioA inh -0.8 and PrP UTR inh -20.9.
For CCN(CC)S(=O)(=O)c1ccc(C(=O)NCCc2ccccn2)cc1 the results were FadD28 FP inh -4.0, SSB-PriA inh -7.5, Mtb hypoxia inh 8.5, TcdB inh 0.8, Mtb BioA inh 8.2, PrP UTR inh 78.3* and PrP 5UTR single -13.9.
Cc1ccsc1C(=O)OCC(=O)c1cc(C)n(C)c1C was read as FadD28 FP inh -3.2, SSB-PriA inh -5.6, Mtb hypoxia inh 5.5, TcdB inh 0.0, Mtb BioA inh -1.5, PrP UTR inh 59.2* and PrP 5UTR single 63.2*.
C=CCn1c(SCC(=O)Nc2ccc(F)cc2)nc2scc(-c3cccs3)c2c1=O was read as SSB-PriA inh -12.0.
COc1ccc(NC(=O)CC(NCc2ccccn2)C(=O)O)cc1 (stereo unspecified) was read as FadD28 FP inh -2.6, SSB-PriA inh -7.6, Mtb hypoxia inh 13.1, TcdB inh 0.1 and PrP UTR inh -13.6.
For CCN(CC)S(=O)(=O)c1ccc(C(=O)O)cc1 the results were FadD28 FP inh -4.5, SSB-PriA inh -4.0, Mtb hypoxia inh 4.9, TcdB inh -2.8, Mtb BioA inh 0.1, PrP UTR inh 80.0* and PrP 5UTR single 8.4.
Screening COc1ccccc1NC(=O)c1ccc(N)cc1 returned FadD28 FP inh -0.2, SSB-PriA inh -2.6, Mtb hypoxia inh 6.6, TcdB inh -0.5, Mtb BioA inh -2.2 and PrP UTR inh -15.6.
`C/C=C/c1ccc([C@@H]2[C@@H](CN(C)C(C)=O)N(C(=O)NC(C)C)[C@H]2CO)cc1` gave Mtb BioA inh -6.3.
Screening COc1cc(/C=N/O)ccc1OCc1ccc(C(=O)O)cc1 returned FadD28 FP inh -3.3, Mtb BioA inh 10.7, PrP UTR inh 88.0* and PrP 5UTR single 91.1*.
Nc1c(C(=O)NC2CC2)sc2nc3c(c(-c4ccco4)c12)CC/C3=C/c1ccco1 was read as FadD28 FP inh 18.1*, SSB-PriA inh 20.7, Mtb hypoxia inh 1.8 and PrP UTR inh -1.3.
For COc1ccc(NC(=O)CSc2ccc(-c3ccccn3)nn2)cc1 the results were SSB-PriA inh 41.6.
Screening CC(C)(C)OC(=O)C(Cc1ccccc1)NC(=O)c1nc[nH]c1C(=O)NCc1ccccc1 (stereo unspecified) returned Mtb hypoxia inh 9.9.
`COc1ccc(NC(=O)CSc2nnc(Cn3cnc4ccccc43)o2)cc1` gave FadD28 FP inh -3.5, SSB-PriA inh -11.4, Mtb hypoxia inh 12.1, TcdB inh 0.2, Mtb BioA inh -0.7 and PrP UTR inh -5.1.

Screening results deposited in PubChem by several laboratories.
